Giardia killer: Small Molecules that selectively kill Giardia lamblia: qHTS; Giardia lamblia trophozoite viability; activity change, % at 7.66 µM, hits read low; 0.15% of 340,000 active; AID 540267, 2011; in the data active means activity change below about -80%; inconclusive means between about -30% and that limit;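 further: parasites exposed to compound for two days anaerobically before the ATP read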
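ATP-content bioluminescence gauges trophozoite survival. Cells (100/well) receive compound and incubate anaerobically for 48 hrs at 37 deg C; detection reagent follows for 15-30 min at room temperature.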
Sfp inh: qHTS Assay for Inhibitors of Bacillus subtilis Sfp phosphopantetheinyl transferase (PPTase); 4'-phosphopantetheinyl transferase ffp (Bacillus subtilis), Q9F4F7; Biochemical Sfp PPTase activity, qHTS; Potency, µM, for inactives: largest response in the series, negative = inhibition, hits mostly inhibitors; 3.5% of 310,000 active; AID 1490, 2009;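 further: the enzyme is Sfp with the accession as filed and its product quenches rhodamine fluorescence; potency means the concentration at half of the fitted maximal effect; 0% = enzyme reaction without inhibitor and -100% = no enzyme wells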
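Fluorescence-quenching assay with 15 nM Sfp, 5 uM rhodamine-CoA and 12.5 uM BHQ-2-labelled ybbR peptide in pH 7.6 Hepes/MgCl2 buffer. Enzyme was pre-incubated with compound for 15 min at room temperature. Rate was taken from the 30-min fluorescence change (525/598 nm).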
Coupling enz: qHTS Assay for Inhibitors of Fructose-1,6-bisphosphate Aldolase from Giardia Lamblia: Coupling assay counterscreen | AID 2472, 2010 | 0.67% of 290,000 active | coupling enzyme system counterscreen, AmpLite Red fluorescence | activity change, negative = inhibition, % at 58.2 µM, hits read low; in the data active means activity change below about -30%
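Coupling enzymes only (glyceraldehyde-3-phosphate) + compound, at 57.5 uM final, 10 min RT; add substrate/coupling/AmpLite Red mix, 20 min RT; fluorescence ex 525/em 598 nm. Actives flag coupling-system interference.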
ELG1 repair inh: qHTS screen for small molecules that inhibit ELG1-dependent DNA repair in human embryonic kidney (HEK293T) cells expressing luciferase-tagged ELG1. HEK293T ELG1-luciferase reporter, luminescence, 16 h; DNA damage induced by 5-fluorouridine. Potency, µM (doses to about 46.1 µM), for the others: at the highest dose activity change, negative = inhibition, usual class: inhibitors. 2.3% of 330,000 active; further: potency means the concentration at half of the fitted maximal effect; nearly all actives have a fitted effect of over 55% in size
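5-Fluorouridine DNA damage + compound/DMSO, 2,000 cells/well, 16 h, 37 °C/5% CO2. ONE-Glo, 30 min RT, luminescence. Readout = decrease in reporter signal.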
* marks the source's active call; other numbers are inactive results. Rows were chosen to be rich in hits. Some 5.5% of all compounds tested hit in one or more screens of this group. Unless noted, the call rests on the fitted dose curve; in most records, active means well fitted curve in the direction sought with a large enough effect; inconclusive means small, poorly fitted or top-dose-only effect, or another doubt; inactive means no such curve, though single readings can be large; an effect the other way counts as inactive or inconclusive. Unless noted, on the % scale 0 is the no-effect control and ±100 the full control effect.

For CC1(C)CC(=O)C2=C(C1)N(c1cccc(O)c1)C1=C(C2)C(=O)CC(C)(C)C1 the results were Giardia killer -1.7, Sfp inh 10µM*, Coupling enz -36.1* and ELG1 repair inh 1.0%.
`COc1ccc(/C=C/c2nc(N)nc(-c3ccccc3O)n2)cc1OC` gave Giardia killer 1.6, Sfp inh -0.6%, Coupling enz 2.4 and ELG1 repair inh 20.6µM*.
For c1ccc2oc(CCc3nc4ccccc4o3)nc2c1 the results were Giardia killer -4.7, Sfp inh 8.9%, Coupling enz 3.8 and ELG1 repair inh inconclusive.
CCCCn1c(NC(=O)c2ccco2)c(S(=O)(=O)c2ccc(C)cc2)c2nc3ccccc3nc21 was read as Giardia killer -0.3, Sfp inh inconclusive, Coupling enz -24.8 and ELG1 repair inh -4.6%.
For Cc1cc(N)c2cc(NC(=O)Nc3ccc4nc(C)cc(N)c4c3)ccc2n1 the results were Sfp inh 7.94µM*.
Cc1scc(C(=O)N/N=C/c2ccc([N+](=O)[O-])o2)c1C was read as Sfp inh 14.0% and ELG1 repair inh -1.4%.
For Cc1ccc(C2=NNC(=Nc3ccc(F)cc3)SC2)cc1 the results were Giardia killer 7.5, Sfp inh inconclusive, Coupling enz -1.1 and ELG1 repair inh -3.1%.
For O=c1c(-c2ccc(F)c(F)c2)nc2cncnc2n1Cc1ccc(F)cc1 the results were Sfp inh -21.9% and Coupling enz -1.0.
`CCC(C)Sc1cc(C(F)(F)F)c(C(=O)Nc2ccc(Cl)cc2)cn1` (stereo not given) gave Giardia killer -22.3, Sfp inh 28.8%, Coupling enz -2.5 and ELG1 repair inh -18.7%.
`CC1CN(S(=O)(=O)c2ccc(F)cc2)C(C)N1C(=O)N1CCOCC1` (stereo not given) gave Giardia killer -11.0, Sfp inh 15.7%, Coupling enz -2.4 and ELG1 repair inh -1.9%.
N#CC(=C=[N-])c1nc2ccccc2nc1-[n+]1cccc(NC(=O)c2ccccc2)c1 was read as Giardia killer -5.3, Sfp inh 8.91µM*, Coupling enz 0.6 and ELG1 repair inh 9.1%.
For CCCC(=O)n1nc(-c2ccco2)nc1SCc1ccccc1 the results were Giardia killer 13.6, Sfp inh 50.1µM*, Coupling enz -7.7 and ELG1 repair inh inconclusive.
For O=C(O)C12CC3CC(C1)CC(n1ncc(NCc4ccco4)c(Cl)c1=O)(C3)C2 the results were Giardia killer 0.7, Sfp inh 35.5µM*, Coupling enz 2.1 and ELG1 repair inh -1.0%.
Screening Cc1ccc(Nc2nc(-c3sc(N)nc3C)cs2)cc1 returned Giardia killer 17.9, Sfp inh inconclusive, Coupling enz -25.2 and ELG1 repair inh -0.5%.
For Cc1ccc(-c2cc(C(=O)Nc3c(C)n(C)n(-c4ccccc4)c3=O)c3ccccc3n2)cc1 the results were Giardia killer 15.1 and ELG1 repair inh 13µM*.
CCOc1cc(/C=C2\C(=O)ON=C2c2ccccc2)ccc1OC was read as Giardia killer 5.9, Sfp inh 28.2µM*, Coupling enz -2.0 and ELG1 repair inh inconclusive.
Screening Fc1ccccc1Nc1nc(-c2ccncc2)nc2ccccc12 returned Giardia killer 8.0, Sfp inh -12.8%, Coupling enz -2.5 and ELG1 repair inh 2.59µM*.
Screening CC1CCCN(C(=O)COC(=O)c2ccc(=O)n(Cc3ccccc3)n2)C1 (stereo not given) returned Giardia killer -7.9 and ELG1 repair inh 16.5%.
`CN(C)C(=O)/C=C\c1cn(-c2ccccc2)nc1-c1ccc2c(c1)OCCO2` gave Giardia killer 19.8, Sfp inh -16.6%, Coupling enz -2.0 and ELG1 repair inh 16.4µM*.
For CC/C(=N\Nc1nncc2ccccc12)c1ccc(F)cc1 the results were Giardia killer -0.9, Sfp inh 1.8%, Coupling enz 0.6 and ELG1 repair inh inconclusive.
Screening CC(=O)c1ccc(-c2cccc(C3C4C=CCCC4(C)C(=O)N3Cc3ccccc3)c2)cc1 (stereo not given) returned Giardia killer -29.2, Sfp inh -28.6% and Coupling enz 1.0.
Screening O=[N+]([O-])c1ccc(Sc2cccc3cccnc23)c([N+](=O)[O-])c1 returned Giardia killer -14.9, Sfp inh inconclusive, Coupling enz -46.6* and ELG1 repair inh inconclusive.
Screening COc1ccccc1-c1c(-c2ccc(O)cc2O)n[nH]c1C(F)(F)F returned Giardia killer -14.9, Sfp inh 10.6%, Coupling enz 3.6 and ELG1 repair inh 5.8µM*.
`CCN(CC)S(=O)(=O)c1ccc(C)c(NC(=O)CNc2cccc(S(=O)(=O)N3CCCC3)c2)c1` gave Giardia killer 6.1 and ELG1 repair inh inconclusive.
For COc1ccc(S(=O)(=O)NCc2cccnc2)cc1C(=O)Nc1ccccc1 the results were Giardia killer 0.9, Sfp inh -0.5%, Coupling enz 1.4 and ELG1 repair inh -10.4%.
For Cc1ccccc1OCC(=O)N/N=C/c1ccc(N2CCOCC2)o1 the results were Giardia killer -19.0, Sfp inh 20µM* and ELG1 repair inh inconclusive.
`O=c1c(CCc2ccccc2)nc2cnc(N3CCNCC3)nc2n1CCc1ccccc1` gave Sfp inh 39.8µM* and Coupling enz -0.6.
For Cc1ncc([N+](=O)[O-])n1CCOC(=O)NC(Nc1ccc(F)cc1)C(Cl)(Cl)Cl (stereo not given) the results were Giardia killer inconclusive, Sfp inh 17.8%, Coupling enz -1.0 and ELG1 repair inh 29.5%.
COc1ccc(O)c(/C=c2/sc3nc4cc(C)c(C)cc4n3c2=O)c1 was read as Giardia killer 4.2, Sfp inh 8.91µM*, Coupling enz 1.1 and ELG1 repair inh inconclusive.
Screening O=S1c2ccccc2Sc2ccccc21 returned Giardia killer -1.2.
`CN(C)c1ccc(-c2nc(Nc3ccncc3)c3ccccc3n2)cc1` gave Sfp inh inconclusive and Coupling enz 0.1.
COc1cccc(N2CCN(C(=O)c3ccccc3SCC(=O)NCc3ccco3)CC2)c1 was read as Giardia killer -12.9 and ELG1 repair inh inconclusive.
For COc1ccc(-c2cncnc2-c2ccc(OC)cc2O)cc1 the results were Giardia killer 27.0, Sfp inh 2.1%, Coupling enz 0.1 and ELG1 repair inh 5.8µM*.
For COc1ccc(S(=O)(=O)N(C)c2ccc(C(=O)Nc3cccnc3)cc2)cc1OC the results were Giardia killer 5.2, Sfp inh 28.0% and ELG1 repair inh 20.6µM*.
For COCCN(C(=O)c1cc(Cl)nc2ccccc12)c1c(N)n(Cc2ccccc2)c(=O)[nH]c1=O the results were Giardia killer 11.0 and ELG1 repair inh inconclusive.
COc1ccc(/C=C/c2nc(N)nc(-c3ccccc3O)n2)cc1 was read as Giardia killer -4.2, Sfp inh 20.4%, Coupling enz 2.1 and ELG1 repair inh -9.5%.

Compound activity: PubChem, National Center for Advancing Translational Sciences (NCATS)
